The source of these data is PubChem BioAssay (EPA / NIEHS).

A short description of test [1]: ATG_NFI_CIS: Attagene CIS-FACTORIAL HepG2 Assay for human Nuclear Factor I (NFI) (AID 2282989). As to conditions: HepG2 cis-regulatory reporter, NFI response element transcription; actives raise or lower the signal. In short, it runs like this: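 HepG2, transient MRTU, 24 h exposure; RNA→cDNA→PCR→FAM label→HpaI→CE fluorescence. Bidirectional fit, DMSO = baseline.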

The target in test [2] is Myc proto-oncogene protein (Homo sapiens) (UniProt P01106). The test is described as follows: ATG_Myc_CIS: Attagene CIS-FACTORIAL HepG2 Assay for human Myelocytomatosis (Myc) Proto-Oncogene Transcription Factor (AID 2282990). As to conditions: HepG2, Attagene cis-reporter transcription factor activity; actives raise or lower the signal. In short, it runs like this:
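Cells of the HepG2 human liver line bear multiple cis-driven reporter transcription units. Reporter mRNA after 24 h exposure is reverse-transcribed, amplified, labelled and resolved by capillary electrophoresis, with gain- or loss-of-signal fitting relative to DMSO.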

Test [3] can be described thus: ATG_NF_kB_CIS: Attagene CIS-FACTORIAL HepG2 Assay for human Nuclear Factor Kappa B (NF-kB) (AID 2282991). As to conditions: HepG2 Attagene cis-factorial NF-kB reporter mRNA; actives raise or lower the signal. In short, it runs like this: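 HepG2, transient multi-reporter transfection, cis promoter elements (endogenous TFs). 24 h exposure. Total RNA → RT → PCR → 6-FAM label → HpaI → CE. Gain/loss vs DMSO.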

Test [4] is described as follows: ATG_NRF2_ARE_CIS: Attagene CIS-FACTORIAL HepG2 Assay for human Nuclear Factor Erythroid 2 Related Factor 2 (NFR2) response to Antioxidant Response Elements (ARE) (AID 2282992).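 On AC50: reporter mRNA level measured by RT-PCR and capillary electrophoresis fluorescence.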 Conditions: HepG2 Attagene ARE/NRF2 reporter, transcription factor activity; actives raise or lower the signal. In short, it runs like this: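 Multiplexed reporter mRNA profiling in HepG2 after a 24 h chemical exposure. Curves fitted in both directions relative to DMSO negative control.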

Test [5] in a line: ATG_Oct_MLP_CIS: Attagene CIS-FACTORIAL HepG2 Assay for human Octamer-Binding Transcription Factor (Oct) (AID 2282993). As to conditions: HepG2 Attagene cis-factorial Oct reporter, mRNA; actives raise or lower the signal. The method, boiled down: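 Multiplexed cis-reporter assay in human liver HepG2 cells, 24 h incubation. Reporter RNA amplified and labelled, then resolved by capillary electrophoresis; DMSO serves as negative control and baseline.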

Test [6] has as its target Cellular tumor antigen p53 (Homo sapiens) (UniProt P04637). The experiment in a line: ATG_p53_CIS: Attagene CIS-FACTORIAL HepG2 Assay for human p53 Transcription Factor (AID 2282994). Conditions: HepG2 p53 cis-element reporter, Attagene mRNA; actives raise or lower the signal. The method, boiled down:
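Multiplexed reporter mRNA assay in human HepG2 liver cells; cis-regulated units report endogenous factor activity. Values come from bidirectional curve fitting against DMSO negative control after 24 h treatment.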

The target of test [7] is human Peroxisome Proliferator-activated Receptor alpha (PPARa), PPARA (gene 5465) (UniProt Q07869). The experiment in a line: ATG_PPARa_TRANS: Attagene TRANS-FACTORIAL HepG2 Assay for human Peroxisome Proliferator-activated Receptor alpha (PPARa) (AID 2283001; active means hit-call score of the fitted dose curve at least 0.9, where 1 is the maximum). The method, boiled down: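 Read-out is fluorescence of reporter cDNA fragments resolved by capillary electrophoresis after RT-PCR. Human HepG2 liver cells carried transfected PPARa-Gal4 chimera and GAL4-UAS reporter units, treated 24 h; activity scored as increase over DMSO.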

Test [8] concerns the target Retinoic acid receptor alpha (Homo sapiens) (UniProt P10276). The test is described as follows: ATG_RARa_TRANS: Attagene TRANS-FACTORIAL HepG2 Assay for human Retinoic Acid Receptor alpha (RARa) (AID 2283005; active means hit-call score of the fitted dose curve at least 0.9, where 1 is the maximum). The method, boiled down:
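Reporter transcripts, measured by RT-PCR with fluorescent labeling and capillary electrophoresis after 24 h dosing, reflect activity of an exogenous human RARa–GAL4 fusion in transiently transfected HepG2. Fitted for increase relative to DMSO.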

Test [9] concerns the target human RAR-related Orphan Receptor beta (RORb), RORB (gene 6096) (UniProt Q92753). The test is described as follows: ATG_RORb_TRANS: Attagene TRANS-FACTORIAL HepG2 Assay for human RAR-related Orphan Receptor beta (RORb) (AID 2283010; active means hit-call score of the fitted dose curve at least 0.9, where 1 is the maximum). The method, boiled down:
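Readout is reporter-gene mRNA induction, detected as fluorescence after RT-PCR and capillary electrophoresis, fitted for gain of signal against DMSO controls. Transiently transfected HepG2 liver cells carrying GAL4-UAS reporter constructs were treated for 24 hours.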

The target in test [10] is human Peroxisome Proliferator-activated Receptor delta (PPARd), PPARD (gene 5467) (UniProt Q03181). The experiment in a line: ATG_PPARd_TRANS: Attagene TRANS-FACTORIAL HepG2 Assay for human Peroxisome Proliferator-activated Receptor delta (PPARd) (AID 2283002; active means hit-call score of the fitted dose curve at least 0.9, where 1 is the maximum). The method, boiled down:
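Cell-based TRANS reporter: HepG2, transient MRTU transfection, 24 h exposure. Readout = reporter mRNA (RT-PCR/CE, 6-FAM). Gain-of-signal fit vs DMSO control.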

For test [11], the target named is Peroxisome proliferator-activated receptor gamma (Homo sapiens) (UniProt P37231). The experiment in a line: ATG_PPARg_TRANS: Attagene TRANS-FACTORIAL HepG2 Assay for human Peroxisome Proliferator-activated Receptor-gamma (PPARg) (AID 2283007; active means hit-call score of the fitted dose curve at least 0.9, where 1 is the maximum). In short, it runs like this:
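Multiplexed reporter transcription units in HepG2, 24 h dosing, reporter transcripts quantified by fluorescent RT-PCR and capillary electrophoresis. Increase over DMSO scored.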

Test [12] has as its target Nuclear receptor subfamily 1 group I member 2 (Homo sapiens) (UniProt O75469). The test is described as follows: ATG_PXR_TRANS: Attagene TRANS-FACTORIAL HepG2 Assay for human Pregnane X Receptor (PXR) (AID 2283008; active means hit-call score of the fitted dose curve at least 0.9, where 1 is the maximum). In short, it runs like this:
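Measures mRNA induction of a GAL4-UAS-driven reporter in human HepG2 cells transiently expressing PXR fused to Gal4, following 24 h treatment. DMSO served as negative control and baseline.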

The target of test [13] is human Retinoic Acid Receptor gamma (RARg), RARG (gene 5916) (UniProt P13631). The experiment in a line: ATG_RARg_TRANS: Attagene TRANS-FACTORIAL HepG2 Assay for human Retinoic Acid Receptor gamma (RARg) (AID 2283009; active means hit-call score of the fitted dose curve at least 0.9, where 1 is the maximum;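 on AC50: AC50 is for reporter induction above DMSO meaning RARg activation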). The method, boiled down:
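Transient transfection of HepG2 with multi-reporter constructs, then 24 h chemical treatment. Total RNA isolated, reverse-transcribed, PCR-amplified, fluorescently labelled and resolved by capillary electrophoresis; activity scored as mRNA induction versus DMSO.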

The nature of test [14]: BSK_3C_TissueFactor: BioMAP Diversity Plus: 3C Assay for Tissue Factor Biomarker Activity (AID 2282997). As to conditions: BioMAP 3C HUVEC, tissue factor biomarker readout; actives raise or lower the signal. In short, it runs like this: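 Endothelial monolayers (human umbilical vein, primary) are dosed, incubated 24 h, and assayed for Tissue Factor by ELISA; DMSO serves as negative control for bidirectional fitting.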

The nature of test [15]: BSK_3C_uPAR: BioMAP Diversity Plus: 3C Assay for Urokinase-type plasminogen activator receptor (uPAR) Biomarker Activity (AID 2282998). Conditions: BioMAP 3C HUVEC, uPAR biomarker ELISA; actives raise or lower the signal. The method, boiled down: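 Dose primary human umbilical vein endothelial cells, incubate 24 h, measure cell-surface uPAR by ELISA, then fit the signal in both directions against the DMSO negative control.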
A general note: An ELISA detects its analyte on a solid surface through an enzyme-linked reagent.

The nature of test [16]: BSK_3C_VCAM1: BioMAP Diversity Plus: 3C Assay for Vascular cell adhesion molecule 1 (VCAM1) Biomarker Activity (AID 2282999). As to conditions: BioMAP 3C HUVEC, VCAM1 ELISA, cytokine-stimulated; actives raise or lower the signal. The method, boiled down: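 Endothelial cells from human umbilical vein are treated with test chemical. At 24 h, VCAM-1 is measured by ELISA, and responses in either direction are fitted relative to DMSO.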

Test [17] in a line: BSK_4H_Eotaxin3: BioMAP Diversity Plus: 4H Assay for Eotaxin 3 Biomarker Activity (AID 2283000). As to conditions: primary human endothelial cells (HUVEC); actives raise or lower the signal. In short, it runs like this: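 ELISA quantitation of CCL26 (Eotaxin-3) protein from chemically dosed human vascular endothelial cells at 24 h; increases and decreases both scored relative to DMSO-treated baseline.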

Read-out in test [18]: Intercellular Adhesion Molecule 1 (ICAM1), ICAM1 (gene 3383)
The test is described as follows: BSK_3C_ICAM1: BioMAP Diversity Plus: 3C Assay for Intercellular Adhesion Molecule 1 (ICAM1) Biomarker Activity (AID 2283003). As to conditions: primary human endothelial cells (HUVEC); actives raise or lower the signal. The method, boiled down: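 ICAM-1 levels measured by ELISA after HUVEC cultures in the 3C system had been dosed for 24 h. Gain or loss of signal relative to DMSO was fitted in both directions.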

For test [19], the target named is human Retinoic Acid Receptor beta (RARb), RARB (gene 5915) (UniProt P10826). The test is described as follows: ATG_RARb_TRANS: Attagene TRANS-FACTORIAL HepG2 Assay for human Retinoic Acid Receptor beta (AID 2283004; active means hit-call score of the fitted dose curve at least 0.9, where 1 is the maximum). In short, it runs like this: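 Fluorescent capillary-electrophoresis detection of GAL4-UAS reporter mRNA defines the endpoint, with induction over DMSO-treated wells scored as activity. Transiently transfected human hepatoma HepG2 cells expressing exogenous NR–Gal4 proteins are exposed to test chemicals for 24 h.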

Test [20] can be described thus: BSK_3C_Proliferation: Cell Proliferation Assessment in the BioMAP Diversity Plus: 3C Assay (AID 2283006).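 Further: potency may reflect either rise or fall in cell number versus DMSO.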 Conditions: primary human endothelial cells (HUVEC). In short, it runs like this: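 Read-out is total protein by SRB absorbance at 560 nm, taken as a proxy for relative cell number. Primary human umbilical vein endothelium cultured below confluence was dosed for 48 h, TCA-fixed and SRB-stained; curves were fitted bidirectionally versus DMSO.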

Results filed as inconclusive are left out. Activity calls are given as the source filed them. How the source made its calls, unless noted: active means hit-call score of the fitted dose curve at least 0.9, where 1 is the maximum; inactive means score below 0.9.

Sequence of Myc proto-oncogene protein (Homo sapiens) (P01106 whole entry, looked up): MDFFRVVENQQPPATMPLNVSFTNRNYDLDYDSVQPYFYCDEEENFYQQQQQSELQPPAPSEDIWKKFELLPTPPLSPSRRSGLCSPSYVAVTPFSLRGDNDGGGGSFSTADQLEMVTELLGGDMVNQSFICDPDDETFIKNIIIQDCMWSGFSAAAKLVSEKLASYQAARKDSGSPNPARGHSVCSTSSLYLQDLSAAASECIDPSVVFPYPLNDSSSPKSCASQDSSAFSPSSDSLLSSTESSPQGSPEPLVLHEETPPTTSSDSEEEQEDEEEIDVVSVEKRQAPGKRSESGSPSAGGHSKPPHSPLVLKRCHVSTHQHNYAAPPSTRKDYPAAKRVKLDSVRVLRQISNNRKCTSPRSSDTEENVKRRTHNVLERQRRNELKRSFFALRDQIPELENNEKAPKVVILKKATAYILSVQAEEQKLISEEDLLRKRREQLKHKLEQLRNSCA
Sequence of Peroxisome proliferator-activated receptor gamma (Homo sapiens) (P37231 whole entry, looked up): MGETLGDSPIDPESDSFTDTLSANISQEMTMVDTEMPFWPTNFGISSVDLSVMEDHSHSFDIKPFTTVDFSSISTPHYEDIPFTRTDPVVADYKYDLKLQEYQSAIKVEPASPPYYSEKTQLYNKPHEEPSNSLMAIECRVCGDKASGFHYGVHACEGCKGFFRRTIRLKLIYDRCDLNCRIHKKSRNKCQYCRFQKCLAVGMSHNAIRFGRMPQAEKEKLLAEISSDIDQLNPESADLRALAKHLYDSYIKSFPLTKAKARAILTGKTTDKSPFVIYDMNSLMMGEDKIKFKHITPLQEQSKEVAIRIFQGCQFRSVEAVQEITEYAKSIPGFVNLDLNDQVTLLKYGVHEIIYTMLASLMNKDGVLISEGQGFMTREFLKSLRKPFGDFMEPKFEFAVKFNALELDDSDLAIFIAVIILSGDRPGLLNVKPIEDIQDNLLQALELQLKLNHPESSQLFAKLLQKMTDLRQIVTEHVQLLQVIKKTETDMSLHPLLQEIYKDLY
Sequence of Retinoic acid receptor alpha (Homo sapiens) (P10276 whole entry, looked up, the tested form may be a part): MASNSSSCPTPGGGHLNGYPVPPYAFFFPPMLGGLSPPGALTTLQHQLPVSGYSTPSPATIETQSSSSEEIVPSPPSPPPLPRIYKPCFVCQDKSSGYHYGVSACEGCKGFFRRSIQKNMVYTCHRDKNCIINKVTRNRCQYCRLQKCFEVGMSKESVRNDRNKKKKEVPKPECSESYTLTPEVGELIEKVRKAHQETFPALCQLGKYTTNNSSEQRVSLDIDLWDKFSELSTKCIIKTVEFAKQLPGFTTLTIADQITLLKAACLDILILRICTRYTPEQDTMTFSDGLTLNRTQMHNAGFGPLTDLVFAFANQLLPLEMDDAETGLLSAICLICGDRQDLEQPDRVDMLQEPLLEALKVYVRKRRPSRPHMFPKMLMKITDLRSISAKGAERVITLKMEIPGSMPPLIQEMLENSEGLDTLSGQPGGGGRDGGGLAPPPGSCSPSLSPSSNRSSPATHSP
Sequence of human Peroxisome Proliferator-activated Receptor alpha (PPARa), PPARA (gene 5465) (Q07869 whole entry, looked up, the tested form may be a part): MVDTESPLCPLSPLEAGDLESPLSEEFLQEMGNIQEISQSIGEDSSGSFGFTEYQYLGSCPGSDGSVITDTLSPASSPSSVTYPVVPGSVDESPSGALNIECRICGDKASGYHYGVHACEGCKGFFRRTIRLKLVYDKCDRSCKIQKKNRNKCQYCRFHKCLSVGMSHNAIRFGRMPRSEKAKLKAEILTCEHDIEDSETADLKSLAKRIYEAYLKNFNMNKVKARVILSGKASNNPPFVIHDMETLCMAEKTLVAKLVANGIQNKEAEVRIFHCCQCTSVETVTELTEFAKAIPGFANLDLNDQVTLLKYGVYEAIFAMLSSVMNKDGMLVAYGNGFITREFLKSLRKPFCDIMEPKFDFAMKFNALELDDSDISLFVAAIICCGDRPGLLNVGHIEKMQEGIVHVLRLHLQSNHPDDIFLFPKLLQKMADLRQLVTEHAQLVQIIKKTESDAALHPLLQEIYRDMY
Sequence of human Peroxisome Proliferator-activated Receptor delta (PPARd), PPARD (gene 5467) (Q03181 whole entry, looked up): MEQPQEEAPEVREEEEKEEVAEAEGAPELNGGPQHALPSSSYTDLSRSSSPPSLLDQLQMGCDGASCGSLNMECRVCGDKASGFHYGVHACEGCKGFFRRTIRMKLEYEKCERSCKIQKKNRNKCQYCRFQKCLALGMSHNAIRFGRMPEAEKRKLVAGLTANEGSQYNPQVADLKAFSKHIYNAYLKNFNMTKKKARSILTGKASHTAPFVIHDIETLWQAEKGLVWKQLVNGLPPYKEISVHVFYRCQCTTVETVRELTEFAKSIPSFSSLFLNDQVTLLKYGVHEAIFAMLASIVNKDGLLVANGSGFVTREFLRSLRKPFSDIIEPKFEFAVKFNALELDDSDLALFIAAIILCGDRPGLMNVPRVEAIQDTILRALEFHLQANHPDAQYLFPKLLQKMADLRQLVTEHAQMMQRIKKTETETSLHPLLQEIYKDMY
Sequence of Cellular tumor antigen p53 (Homo sapiens) (P04637 whole entry, looked up): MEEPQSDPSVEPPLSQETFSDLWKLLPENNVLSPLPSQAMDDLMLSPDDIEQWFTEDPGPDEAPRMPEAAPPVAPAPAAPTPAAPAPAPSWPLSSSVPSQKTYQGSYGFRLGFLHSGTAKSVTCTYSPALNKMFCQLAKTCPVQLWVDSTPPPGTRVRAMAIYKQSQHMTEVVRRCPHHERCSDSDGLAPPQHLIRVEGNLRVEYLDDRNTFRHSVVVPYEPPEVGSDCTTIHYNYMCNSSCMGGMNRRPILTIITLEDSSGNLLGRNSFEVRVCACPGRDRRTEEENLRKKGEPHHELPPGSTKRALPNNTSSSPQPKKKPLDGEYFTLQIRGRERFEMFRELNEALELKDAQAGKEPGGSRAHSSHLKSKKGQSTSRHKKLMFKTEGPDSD
Sequence of Nuclear receptor subfamily 1 group I member 2 (Homo sapiens) (O75469 whole entry, looked up, the tested form may be a part): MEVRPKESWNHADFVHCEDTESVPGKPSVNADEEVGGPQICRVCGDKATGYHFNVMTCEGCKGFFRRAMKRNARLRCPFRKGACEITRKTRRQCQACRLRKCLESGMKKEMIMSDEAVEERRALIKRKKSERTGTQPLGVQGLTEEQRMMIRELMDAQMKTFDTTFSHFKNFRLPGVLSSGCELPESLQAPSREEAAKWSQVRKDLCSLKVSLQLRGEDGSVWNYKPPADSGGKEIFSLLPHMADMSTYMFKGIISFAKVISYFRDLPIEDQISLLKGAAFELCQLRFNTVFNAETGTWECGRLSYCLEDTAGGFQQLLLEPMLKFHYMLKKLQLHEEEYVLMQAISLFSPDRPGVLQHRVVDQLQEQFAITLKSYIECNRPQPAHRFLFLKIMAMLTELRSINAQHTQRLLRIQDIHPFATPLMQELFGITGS
Sequence of human Retinoic Acid Receptor gamma (RARg), RARG (gene 5916) (P13631 whole entry, looked up): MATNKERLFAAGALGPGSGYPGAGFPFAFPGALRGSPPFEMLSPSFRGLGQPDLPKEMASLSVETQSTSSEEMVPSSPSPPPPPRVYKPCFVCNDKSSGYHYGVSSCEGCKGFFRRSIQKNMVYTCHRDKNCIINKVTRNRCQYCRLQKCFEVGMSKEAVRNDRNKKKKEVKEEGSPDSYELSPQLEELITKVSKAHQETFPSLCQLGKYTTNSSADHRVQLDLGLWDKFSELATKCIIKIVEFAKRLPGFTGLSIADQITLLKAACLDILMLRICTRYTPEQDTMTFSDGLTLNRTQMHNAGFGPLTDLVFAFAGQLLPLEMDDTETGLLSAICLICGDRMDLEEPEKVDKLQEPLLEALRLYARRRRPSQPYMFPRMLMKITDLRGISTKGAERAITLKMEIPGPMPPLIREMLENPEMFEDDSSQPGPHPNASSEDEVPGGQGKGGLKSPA
Sequence of human Retinoic Acid Receptor beta (RARb), RARB (gene 5915) (P10826 whole entry, looked up, the tested form may be a part): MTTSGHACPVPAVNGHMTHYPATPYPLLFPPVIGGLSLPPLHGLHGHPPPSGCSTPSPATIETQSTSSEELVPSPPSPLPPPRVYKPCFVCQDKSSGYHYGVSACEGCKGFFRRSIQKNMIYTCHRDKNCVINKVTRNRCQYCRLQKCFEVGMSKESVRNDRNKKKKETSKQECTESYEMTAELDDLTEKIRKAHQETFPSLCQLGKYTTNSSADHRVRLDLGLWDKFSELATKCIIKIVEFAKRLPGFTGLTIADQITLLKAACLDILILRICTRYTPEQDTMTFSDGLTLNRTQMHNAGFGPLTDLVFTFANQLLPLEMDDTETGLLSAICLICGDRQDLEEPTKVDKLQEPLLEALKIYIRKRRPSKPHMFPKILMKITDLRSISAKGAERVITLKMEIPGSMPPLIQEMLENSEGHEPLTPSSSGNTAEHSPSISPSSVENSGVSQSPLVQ
Sequence of human RAR-related Orphan Receptor beta (RORb), RORB (gene 6096) (Q92753 whole entry, looked up, the tested form may be a part): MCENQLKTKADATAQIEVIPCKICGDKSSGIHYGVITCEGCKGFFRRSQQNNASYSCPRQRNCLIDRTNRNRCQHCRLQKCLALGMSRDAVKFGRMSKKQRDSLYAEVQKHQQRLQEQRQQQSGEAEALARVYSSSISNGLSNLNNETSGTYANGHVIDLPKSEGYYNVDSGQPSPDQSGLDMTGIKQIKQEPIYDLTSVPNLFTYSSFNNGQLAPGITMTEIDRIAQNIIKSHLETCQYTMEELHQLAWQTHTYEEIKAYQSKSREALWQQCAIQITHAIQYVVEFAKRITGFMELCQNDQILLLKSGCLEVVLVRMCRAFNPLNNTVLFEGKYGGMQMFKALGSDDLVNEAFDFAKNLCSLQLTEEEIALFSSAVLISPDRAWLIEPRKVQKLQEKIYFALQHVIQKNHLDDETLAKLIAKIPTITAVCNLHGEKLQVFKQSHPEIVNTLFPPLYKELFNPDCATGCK

For the compound `CC(C)c1ccc(C#N)cc1`, the compound was called inactive in [1], in [2], in [3], in test [4], in test [5] and in [6]. Besides, the outcome in test [7], in test [8] and in test [9] was inactive.
For the compound `C=C[C@](C)(O)CC[C@@H]1[C@@]2(C)CCCC(C)(C)[C@@H]2CC[C@@]1(C)O`, the call in test [1], in test [2], in test [3], in test [5], in test [6] and in [10] was inactive. Further, the outcome in test [11] was inactive. The AC50 in test [4] is 6.58 µM (active); in test [12] it was 0.331 µM (active).
On to `CCc1ccc2c(c1)C(=O)c1ccccc1C2=O`, for which the result in [1], in test [2], in test [3], in [5], in test [6] and in test [7] was inactive. Besides, the half-maximal activity concentration (AC50) was 14.5 µM (active) in test [4], 24.3 µM (active) in test [11] and 4.34 µM (active) in test [12].
`CC(=O)NS(=O)(=O)c1ccc(N)cc1`: the outcome in [1], in test [2], in test [3], in test [4], in test [5] and in [6] was inactive. Besides, the compound was classed as inactive in test [7], in test [8], in test [12] and in test [13].
Take `O=C(Oc1ccccc1)c1ccc2ccccc2c1O`: the result in test [1], in [2], in [6] and in test [10] was inactive. Further, the half-maximal activity concentration (AC50) in test [3] was 100 µM (active); in test [4] it was 18.3 µM (active); in test [5], 49 µM (active); in [11], 15.9 µM (active); in test [12] it was 16.9 µM (active).
With `CC(C)(c1cc(Br)c(OCCO)c(Br)c1)c1cc(Br)c(OCCO)c(Br)c1`, the AC50 is 45.1 µM (active) in test [1]; 18.6 µM (active) in test [4]; 17.7 µM (active) in test [5]; 16.2 µM (active) in test [14]; 16.2 µM (active) in test [15]; 27.3 µM (active) in test [16]. Further, the half-maximal activity concentration (AC50) was 8.31 µM (active) in test [17]; 28 µM (active) in [18]; 11.9 µM (active) in test [20]; 2.78 µM (active) in test [11]; 1.71 µM (active) in test [12]; 0.454 µM (active) in test [13]. Further, the compound was called inactive in test [2], in [3], in test [10], in test [19] and in test [8].

A word on the AC50: it is the midpoint of the concentration-response curve, whichever way the signal moves.
